Results filed as inconclusive are left out. Activity calls are given as the source filed them. Calls follow the shape of the dose curve; as a rule, active = well fitted inhibition curve with a large enough effect; inconclusive = small, poorly fitted or top-dose-only effect; inactive = flat fitted curve, though single readings scatter.
Tested on: CRL-7250
Assay: qHTS assay to identify novel small-molecules to repurpose for Merkel cell carcinoma treatment (AID 1296009); also: nearly all actives have a fitted effect of over 60% in size
Conditions: MCC and control cell lines, CellTiter-Glo viability, 72 h; at 44.8 µM (top of the series) unless noted
Summary of the method: (§1)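 Luminescence from CellTiter-Glo, read 10 min after addition at room temperature, reported viability following a 72 hr, 37 degree celsius treatment with NPC or MIPE compounds in titration; values normalized to plate controls.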

Row | SMILES | outcome
1 | CN1CCC[C@@H]1Cc1c[nH]c2ccc(Nc3ncccc3[N+](=O)[O-])cc12 | inactive
2 | Cn1ncnc1COc1nn2c(-c3c(F)cccc3F)nnc2cc1C1CCC1 | inactive
3 | CN1C(=O)N(c2ccc(C#N)c(C(F)(F)F)c2)C(=O)[C@]1(CO)c1ccccc1 | inactive
4 | C[C@H]1C(=O)O[C@H]2[C@H](O)[C@]34C5OC(=O)[C@]3(O[C@@H]3OC(=O)[C@H](O)C34[C@H](C(C)(C)C)[C@H]5O)C12O (stereo not given in full) | inactive [at 17.4 µM]
5 | O=C1C[C@@H]2OCC=C3CN4CC[C@]56c7ccccc7N1[C@H]5[C@H]2[C@H]3C[C@H]46 | inactive
6 | CN[C@H]1[C@H](O)[C@H](O[C@@H]2[C@@H](O)[C@H](O[C@H]3O[C@H]([C@H](C)O)[C@@H](O)[C@H](O)[C@H]3N)[C@@H](N)C[C@H]2N)OC[C@@]1(C)O | inactive
7 | COC(=O)C1(C)CCC(O)C2(C)c3cc(O)c(C(C)C)cc3C(O)C(OC(C)=O)C12 (stereo not given) | inactive [at 17.4 µM]
8 | COC1=CC(=O)O[C@@H](CCc2ccccc2)C1 | inactive
9 | COCC1OC(=O)c2coc3c2C1(C)C1=C(C3=O)C2CCC(=O)C2(C)CC1O (stereo not given) | inactive
10 | O=C(O)c1ccnc2cc(C(OCCN3CCCCC3)c3ccccc3Cl)[nH]c12 (stereo not given) | inactive
11 | CC[C@H]1CN2CC[C@H]1C[C@@H]2[C@@H](O)c1ccnc2ccc(OC)cc12 | inactive
12 | C[C@H](NC(=O)Cc1cc(F)cc(F)c1)C(=O)N[C@@H]1N=C(c2ccccc2)c2ccccc2N(C)C1=O | inactive
13 | COc1ccccc1CN[C@H]1C2CCN(CC2)[C@H]1C(c1ccccc1)c1ccccc1 | inactive
14 | COC(=O)C12C(=O)C(C)(O)C(=O)C1(C)C(C)=CC1C34CCC(OC3=O)C(C)(CO)C4CCC12C (stereo not given) | inactive [at 17.4 µM]
15 | COc1cc(CCNCc2ccccc2O)c(OC)cc1C#N | inactive
16 | Cc1cccc(NC(=O)N[C@@H]2N=C(c3ccccc3)c3ccccc3N(C)C2=O)c1 | inactive
17 | CN1CCCC1CCOC(c1cc2nccc(C(=O)O)c2[nH]1)c1ccccc1Cl (stereo not given) | inactive
18 | COC(=O)[C@@]12C(=O)C(C)C(=O)[C@]1(C)C(C)=C[C@H]1[C@]3(C=O)CC[C@H](OC(C)=O)C(C)(C)[C@H]3CC[C@@]12C (stereo not given in full) | inactive [at 17.4 µM]
19 | C/C=C(\C)C(=O)OC1CC2C(CC=C3CC(OC4CC(OC)C(OC5CC(OC)C(OC6OC(C)C(OC7OC(CO)C(O)C(O)C7O)C(OC)C6O)C(C)O5)C(C)O4)CCC32C)C2(O)CCC(C(C)=O)C12C (stereo not given) | inactive [at 9.27 µM]
20 | C/C=C(\C)C(=O)OC1CC2C(C)(C)OC(=O)CC(OC(C)=O)C2(C)C2CC(OC(=O)C(C)C)C3(C)C(c4ccoc4)CC4OC43C12C (stereo not given) | inactive [at 17.4 µM]
21 | CCC(C)(OC(C)=O)C(=O)O[C@H]1[C@H](OC(C)=O)C[C@@H]2[C@@](C)([C@@H]3C[C@H]4C=CO[C@H]4O3)[C@H](C)C[C@H](OC(C)=O)[C@@]2(COC(C)=O)[C@@]12CO2 (stereo not given in full) | inactive [at 17.4 µM]
22 | Clc1ccc(OCC2=NCCN2)cc1Cl | inactive
23 | CC(CCc1ccc(O)cc1)O[C@@H]1O[C@H](CO[C@H]2OC[C@](O)(CO)[C@H]2O)[C@@H](O)[C@H](O)[C@H]1O (stereo not given in full) | inactive [at 17.4 µM]
24 | C=C1[C@@H]2CC[C@@]3(C)[C@H](c4ccoc4)OC(=O)C[C@]13O[C@H]1CC(=O)C(C)(C)[C@H](C(OC(C)=O)C(=O)OC)[C@]12C (stereo not given in full) | inactive [at 17.4 µM]
25 | CC(C)[C@@H](CN1CC[C@@](C)(c2cccc(O)c2)[C@@H](C)C1)NC(=O)[C@H]1Cc2ccc(O)cc2CN1 | inactive
26 | C[C@]12CC[C@H]3[C@@H]([C@H](O)CC4=CC(=O)CC[C@@]43C)[C@@H]1CC[C@@H]2O | inactive
27 | CC1=C2C(=O)C3[C@@H](CC=C4C[C@@H](O)CC[C@@]43C)[C@@H]2CC[C@]12O[C@@H]1C[C@H](C)CN[C@H]1[C@H]2C (stereo not given in full) | inactive [at 17.4 µM]
28 | N#CC(OC1OC(COC2OC(CO)C(O)C(O)C2O)C(O)C(O)C1O)c1ccccc1 (stereo not given) | inactive [at 17.4 µM]

Tested on: HACAT
Assay: as above
Conditions: MCC and control cell lines, CellTiter-Glo viability, 72 h; at 44.8 µM (top of the series) unless noted
Summary of the method: as §1

Row | SMILES | outcome
29 | Cn1ncnc1COc1nn2c(-c3c(F)cccc3F)nnc2cc1C1CCC1 | inactive
30 | C[C@H]1C(=O)O[C@H]2[C@H](O)[C@]34C5OC(=O)[C@]3(O[C@@H]3OC(=O)[C@H](O)C34[C@H](C(C)(C)C)[C@H]5O)C12O (stereo not given in full) | inactive [at 17.4 µM]
31 | O=C1C[C@@H]2OCC=C3CN4CC[C@]56c7ccccc7N1[C@H]5[C@H]2[C@H]3C[C@H]46 | inactive
32 | CN[C@H]1[C@H](O)[C@H](O[C@@H]2[C@@H](O)[C@H](O[C@H]3O[C@H]([C@H](C)O)[C@@H](O)[C@H](O)[C@H]3N)[C@@H](N)C[C@H]2N)OC[C@@]1(C)O | inactive
33 | COC(=O)C1(C)CCC(O)C2(C)c3cc(O)c(C(C)C)cc3C(O)C(OC(C)=O)C12 (stereo not given) | inactive [at 17.4 µM]
34 | COCC1OC(=O)c2coc3c2C1(C)C1=C(C3=O)C2CCC(=O)C2(C)CC1O (stereo not given) | inactive
35 | O=C(O)c1ccnc2cc(C(OCCN3CCCCC3)c3ccccc3Cl)[nH]c12 (stereo not given) | inactive
36 | CC[C@H]1CN2CC[C@H]1C[C@@H]2[C@@H](O)c1ccnc2ccc(OC)cc12 | inactive
37 | C[C@H](NC(=O)Cc1cc(F)cc(F)c1)C(=O)N[C@@H]1N=C(c2ccccc2)c2ccccc2N(C)C1=O | inactive
38 | COc1ccccc1CN[C@H]1C2CCN(CC2)[C@H]1C(c1ccccc1)c1ccccc1 | inactive
39 | COc1cc(CCNCc2ccccc2O)c(OC)cc1C#N | inactive
40 | Cc1cccc(NC(=O)N[C@@H]2N=C(c3ccccc3)c3ccccc3N(C)C2=O)c1 | inactive
41 | COC(=O)[C@@]12C(=O)C(C)C(=O)[C@]1(C)C(C)=C[C@H]1[C@]3(C=O)CC[C@H](OC(C)=O)C(C)(C)[C@H]3CC[C@@]12C (stereo not given in full) | inactive [at 17.4 µM]
42 | C/C=C(\C)C(=O)OC1CC2C(CC=C3CC(OC4CC(OC)C(OC5CC(OC)C(OC6OC(C)C(OC7OC(CO)C(O)C(O)C7O)C(OC)C6O)C(C)O5)C(C)O4)CCC32C)C2(O)CCC(C(C)=O)C12C (stereo not given) | inactive [at 9.27 µM]
43 | C/C=C(\C)C(=O)OC1CC2C(C)(C)OC(=O)CC(OC(C)=O)C2(C)C2CC(OC(=O)C(C)C)C3(C)C(c4ccoc4)CC4OC43C12C (stereo not given) | inactive [at 17.4 µM]
44 | CCC(C)(OC(C)=O)C(=O)O[C@H]1[C@H](OC(C)=O)C[C@@H]2[C@@](C)([C@@H]3C[C@H]4C=CO[C@H]4O3)[C@H](C)C[C@H](OC(C)=O)[C@@]2(COC(C)=O)[C@@]12CO2 (stereo not given in full) | inactive [at 17.4 µM]
45 | Clc1ccc(OCC2=NCCN2)cc1Cl | inactive
46 | CC(CCc1ccc(O)cc1)O[C@@H]1O[C@H](CO[C@H]2OC[C@](O)(CO)[C@H]2O)[C@@H](O)[C@H](O)[C@H]1O (stereo not given in full) | inactive [at 17.4 µM]
47 | C=C1[C@@H]2CC[C@@]3(C)[C@H](c4ccoc4)OC(=O)C[C@]13O[C@H]1CC(=O)C(C)(C)[C@H](C(OC(C)=O)C(=O)OC)[C@]12C (stereo not given in full) | inactive [at 17.4 µM]
48 | CC(C)[C@@H](CN1CC[C@@](C)(c2cccc(O)c2)[C@@H](C)C1)NC(=O)[C@H]1Cc2ccc(O)cc2CN1 | inactive
49 | CC1=C2C(=O)C3[C@@H](CC=C4C[C@@H](O)CC[C@@]43C)[C@@H]2CC[C@]12O[C@@H]1C[C@H](C)CN[C@H]1[C@H]2C (stereo not given in full) | inactive [at 17.4 µM]
50 | N#CC(OC1OC(COC2OC(CO)C(O)C(O)C2O)C(O)C(O)C1O)c1ccccc1 (stereo not given) | inactive [at 17.4 µM]
